Results on 24 molecules are retold here after PubChem BioAssay (Tox21).

The nature of experiment [1]: qHTS RealTime-Glo MT Cell Viability Assay in HEK293 cells - 0 hour (AID 1224880). Also: nearly all actives have a fitted effect of over 45% in size. Also: potency is read from the fitted curve at half-maximal effect. Summed up:
(§1)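 600 cells/well were plated with the nonlytic NanoLuc/prosubstrate reagent, pre-incubated 5 h, then given 23 nL of compound in DMSO. Incubation at 37 C for 40 h, with luminescence from viable-cell-reduced substrate read repeatedly from 0 h.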

Experiment [2] can be described thus: A CellTox Green Cytotoxicity Assay to monitor cytotoxicity in HEK293 cells - 32 hour (AID 1224881). Also: nearly all actives have a fitted effect of over 40% in size. Also: potency is read from the fitted curve at half-maximal effect. In outline: (§2)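 HEK293 cells, 600/well, were preincubated 5 hours and then exposed to compounds at 37 C for up to 40 hours. A cell-impermeant cyanine dye staining dead-cell DNA was read by fluorescence at 0, 8, 16, 24, 32 and 40 h time points.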
Experiment [3] in a line: A CellTox Green Cytotoxicity Assay to monitor cytotoxicity in HepG2 cells - 0 hour (AID 1224882). Also: nearly all actives have a fitted effect of over 35% in size. In outline: (§3)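 HepG2 cells, 600/well, preincubated 5 h with CellTox Green dye, then exposed to Tox21 compounds in DMSO at 37 C for up to 40 h. Dead-cell DNA fluorescence read at the indicated time point.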
The nature of experiment [4]: A CellTox Green Cytotoxicity Assay to monitor cytotoxicity in HepG2 cells - 32 hour (AID 1224883). Also: nearly all actives have a fitted effect of over 50% in size. Also: potency is read from the fitted curve at half-maximal effect. Summed up:
as §3

Experiment [5] can be described thus: qHTS RealTime-Glo MT Cell Viability Assay in HepG2 cells - 16 hour (AID 1224885). Also: nearly all actives have a fitted effect of over 50% in size. Also: potency is read from the fitted curve at half-maximal effect. In outline: (§4)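 Compound treatment began 5 h after plating HepG2 cells (600/well) with NanoLuc luciferase and prosubstrate. Plates stayed at 37 C for 40 h; luminescence was captured at six time points, 0 h through 40 h.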
In general terms: qHTS replaces the single test concentration by a dilution series.

A short description of experiment [6]: qHTS RealTime-Glo MT Cell Viability Assay in HEK293 cells - 24 hour (AID 1224886). Also: nearly all actives have a fitted effect of over 50% in size. Also: potency is read from the fitted curve at half-maximal effect. Summed up: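 Quantitative high-throughput screen of the Tox21 10K library in HEK293: cells and RealTime-Glo reagents plated together, compound added at 5 h, luminescence monitored through 40 h at 37 C.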
The nature of experiment [7]: qHTS RealTime-Glo MT Cell Viability Assay in HEK293 cells - 8 hour (AID 1224887). Also: nearly all actives have a fitted effect of over 50% in size. Also: potency is read from the fitted curve at half-maximal effect. In outline:
as §1

Experiment [8] in a line: A CellTox Green Cytotoxicity Assay to monitor cytotoxicity in HEK293 cells - 8 hour (AID 1224884). Also: nearly all actives have a fitted effect of over 35% in size. Summed up:
as §2

Experiment [9] is described as follows: A CellTox Green Cytotoxicity Assay to monitor cytotoxicity in HEK293 cells - 16 hour (AID 1224888). Also: nearly all actives have a fitted effect of over 35% in size. Also: potency is read from the fitted curve at half-maximal effect. In outline:
as §2

Experiment [10] in a line: qHTS RealTime-Glo MT Cell Viability Assay in HepG2 cells - 0 hour (AID 1224889). Also: nearly all actives have a fitted effect of over 50% in size. Also: potency is read from the fitted curve at half-maximal effect. In outline:
as §4

Values without a mark were called inactive. Inconclusive results are not listed. The source made the active and inactive calls. Calls follow the shape of the dose curve; as a rule, active = well fitted curve in the direction sought with a large enough effect in the repeat runs; inconclusive = weak or mixed curves; inactive = no such curve, though single readings can be large; an effect the other way counts as inactive or inconclusive.

As to `CC(Cl)C(Cl)Cl` (stereo unspecified), the Potency entry in experiment [1], in [3], in [4], in [5], in experiment [6] and in [7] was “inactive” throughout. Besides, in experiment [2], the Potency is 48.2 µM (active).
`CC[C@@H]([C@H](C)O)n1ncn(-c2ccc(N3CCN(c4ccc(OC[C@@H]5CO[C@@](Cn6cncn6)(c6ccc(F)cc6F)C5)cc4)CC3)cc2)c1=O`: the Potency result in [1], in [2], in experiment [3], in experiment [4], in experiment [8] and in [9] was “inactive” each time. For the same molecule, in experiment [10], the Potency result was “inactive”. For the same molecule, the Potency in experiment [6] was 2.68 µM (active); in experiment [7], 6.01 µM (active).
Take `Cc1ccnc2ccccc12`: the Potency result in experiment [1], in experiment [2], in experiment [3], in experiment [8], in experiment [5] and in experiment [6] was “inactive” throughout. The Potency result in experiment [7], in [9] and in experiment [10] was “inactive” throughout.
Take `CCOC(=O)N1CCC(n2c(=O)[nH]c3cc(Cl)ccc32)CC1`: the Potency result in experiment [1], in experiment [2], in [3], in [4], in experiment [8] and in experiment [5] was “inactive” each time. Moreover, the Potency entry in [9] and in experiment [10] was “inactive” in each case.
For the molecule `COCCOC(=O)C1=C(C)NC(C)=C(C(=O)OC/C=C/c2ccccc2)C1c1cccc([N+](=O)[O-])c1` (stereo unspecified), the Potency in experiment [1] is 5.35 µM (active); in experiment [10], 6.74 µM (active). Moreover, the Potency entry in experiment [2], in experiment [3], in [4], in experiment [8], in experiment [6] and in experiment [9] was “inactive” each time.
Take `O=C(CCCN1CCN(c2ccc(F)cc2)CC1)NC1c2ccccc2CSc2ccccc21` (stereo unspecified): the Potency result in experiment [1], in experiment [2], in [3], in experiment [8], in experiment [9] and in [10] was “inactive” each time. Further, the Potency in experiment [4] was 23.9 µM (active); in [6], 16.9 µM (active); in [7] it was 19 µM (active).
As for `CCC(Cc1ccccc1)(C(=O)c1ccc(N2CCOCC2)cc1)N(C)C` (stereo unspecified), the Potency entry in [1], in experiment [2], in [3], in [4], in [8] and in [5] was “inactive” in each case. The Potency result in [9] and in [10] was “inactive” throughout.
In the case of `CC(C)(C)CC(C)(C)c1ccc(OCCO)cc1`, the Potency entry in experiment [1], in [3], in experiment [4] and in [5] was “inactive” in each case. In addition, the Potency in experiment [2] was 54.6 µM (active); in experiment [6], 5.46 µM (active); in experiment [7], 7.72 µM (active).
Consider `CCC(C)(C)C1CCC(O)CC1` (stereo unspecified), for which the Potency entry in experiment [1], in experiment [2], in experiment [3], in experiment [8], in experiment [5] and in experiment [6] was “inactive” each time. In addition, the Potency result in experiment [7], in experiment [9] and in experiment [10] was “inactive” throughout.
`CC(C)C(OC(=O)c1ccccc1)C(C)(C)COC(=O)c1ccccc1` (stereo unspecified): the Potency result in experiment [1], in [2], in experiment [3], in [4], in [5] and in experiment [7] was “inactive” in each case. Besides, the Potency entry in experiment [9] and in [10] was “inactive” throughout.
As to `Cc1cc(S(=O)(=O)O)ccc1N=Nc1c(O)ccc2ccccc12`, the Potency entry in [1], in [2], in experiment [3], in [4], in [8] and in experiment [6] was “inactive” in each case. Besides, the Potency result in [7] and in [9] was “inactive” throughout.
As to `CO/N=C1\CN(c2nc3c(cc2F)c(=O)c(C(=O)O)cn3C2CC2)CC1CN` (stereo unspecified), the Potency result in [1], in experiment [2], in [3], in experiment [8], in experiment [5] and in [6] was “inactive” throughout. The Potency entry in experiment [7], in [9] and in experiment [10] was “inactive” in each case.
Regarding `CCC(=O)OC/C=C/c1ccccc1`, the Potency result in experiment [1], in experiment [2], in experiment [3], in experiment [8], in experiment [5] and in experiment [6] was “inactive” throughout. For the same molecule, the Potency entry in [7] and in [9] was “inactive” throughout.
Consider `O=C(CCCCCCC(=O)Nc1ccccc1)NO`, for which the Potency entry in experiment [1], in experiment [2], in [3], in experiment [8] and in experiment [9] was “inactive” each time. In addition, the figures for the Potency in experiment [4] and in experiment [6] were 2.68 µM (active) and 2.39 µM (active), respectively.
Take `O=c1[nH]c2ccc(S(=O)CCN3CCC(Cc4ccc(F)cc4)CC3)cc2o1` (stereo unspecified): the Potency entry in [1], in experiment [2], in [3], in [4], in experiment [8] and in experiment [5] was “inactive” throughout. Further, in [9], the Potency result was “inactive”.
Turning to `CCCCC/C(=C\c1ccccc1)CO`, the Potency result in experiment [1], in experiment [3], in [4], in experiment [5], in [6] and in experiment [10] was “inactive” in each case. In addition, the results for the Potency in [2] and in [9] were 43.1 µM (active) and 48.4 µM (active), respectively.
Take `CNC(=S)NC`: the Potency result in [1], in experiment [2], in [3], in [8], in experiment [5] and in experiment [6] was “inactive” in each case. Also, the Potency result in experiment [7], in [9] and in [10] was “inactive” each time.
`CC(=O)[C@H]1CC[C@H]2[C@@H]3C[C@H](C)C4=CC(=O)CC[C@]4(C)[C@H]3[C@@H](O)C[C@]12C`: the Potency was 1.69 µM (active) in [1] and 0.379 µM (active) in [10]. In addition, the Potency result in experiment [2], in experiment [3], in experiment [4], in [8], in [5] and in experiment [7] was “inactive” each time. In addition, in [9], the Potency result is “inactive”.
For the molecule `C[C@@H]1C[C@H]2[C@@H]3CCC4=CC(=O)C=C[C@]4(C)[C@@]3(F)[C@@H](O)C[C@]2(C)[C@H]1C(=O)CO`, the Potency entry in experiment [1], in experiment [2], in [3], in [8], in experiment [5] and in experiment [6] was “inactive” in each case. Besides, the Potency entry in experiment [7] and in experiment [9] was “inactive” each time.
On to `CC(C)C(=O)O`, for which the Potency result in experiment [1], in experiment [2], in [3], in [8], in experiment [5] and in experiment [6] was “inactive” in each case. The Potency result in experiment [7], in [9] and in [10] was “inactive” in each case.
As for `CO[C@@]12[C@H](COC(N)=O)C3=C(C(=O)C(C)=C(N)C3=O)N1C[C@@H]1N[C@@H]12`, the Potency result in experiment [1], in [2], in experiment [3], in experiment [8], in experiment [7] and in [9] was “inactive” throughout. Moreover, the Potency is 8.49 µM (active) in experiment [4] and 3.38 µM (active) in experiment [5].
`CCOc1cc(N)c(Cl)cc1C(=O)NCC1CN(Cc2ccc(F)cc2)CCO1` (stereo unspecified): the Potency result in experiment [1], in [2], in [3], in [4], in [8] and in experiment [9] was “inactive” in each case. Also, the Potency in [6] is 15.1 µM (active); in experiment [7] it was 19 µM (active).
For the molecule `CCOC(=O)CC(=O)C(=O)OCC`, the Potency result in experiment [1], in [2], in experiment [3], in experiment [4], in experiment [8] and in experiment [5] was “inactive” in each case. Further, the Potency result in experiment [7] and in experiment [9] was “inactive” each time.
Regarding `CCc1c2c(nc3ccc(OC(=O)N4CCC(N5CCCCC5)CC4)cc13)-c1cc3c(c(=O)n1C2)COC(=O)[C@]3(O)CC`, the Potency entry in experiment [1], in experiment [2], in experiment [3], in experiment [8], in experiment [5] and in experiment [7] was “inactive” throughout. The Potency result in experiment [9] was “inactive”. The Potency in [6] was 2.68 µM (active).
